Measurements from PubChem BioAssay.
Calls of active or inactive are those of the source.

What was measured:
Albumin (Bos taurus) = Albumin (Bos taurus) (UniProt P02769); experiment: bovine serum albumin binders on microarray, profiling panel, artefact control for SMM control protein annotation, biochemical, small-molecule microarray, Alexa647 label, 635/667 nm fluorescence (AID 1118); settings: BSA-A647 binding, fluorescence 635 nm, higher = more signal;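 note: score merges 667 nm emission intensity and signal-to-noise per printed compound spot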
[1] = small-molecule microarray binders of probe aXIP, primary screen, biochemical, NeuroSMM set, 635/667 nm fluorescence (AID 1119); settings: higher = more signal, called active from +8 up or from −8 down;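 note: probe is the protein aXip251-270 applied at 1 µg/mL to compound-printed slides; binding of probe to printed compounds measured as 667 nm fluorescence plus signal to noise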
[2] = small-molecule binders of probe aNOTCH3, primary screen, biochemical, small-molecule microarray, 635/667 nm fluorescence (AID 1120); settings: higher = more signal;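 note: probe is a biotin-tagged antibody raised against NOTCH3 rather than NOTCH3 protein; score merges spot fluorescence near 667 nm with spot signal to noise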
[3] = small-molecule binders of probe aNOTCH2, primary screen, biochemical, small-molecule microarray, 635/667 nm fluorescence (AID 1121); settings: higher = more signal;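 note: score merges feature fluorescence read at 667 nm with its signal to noise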
[4] = target: Carbonic anhydrase 2 (Homo sapiens) (UniProt P00918); experiment: CAII small-molecule binders, profiling panel, biochemical, small-molecule microarray, Alexa647-labelled CAII (AID 1122); settings: CAII-A647 binding fluorescence, higher = more signal
[5] = COS7 lysate on small-molecule microarray, probe aHis, 635 nm (AID 1123); settings: COS7 cell lysate, fluorescence, higher = more signal;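 note: z-score combines 667nm fluorescence intensity with signal-to-noise per printed compound spot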
[6] = compound binding in COS7 lysate, probe aLAP1, primary screen, cell lysate, small-molecule microarray (AID 1124); settings: probe aLAP1, fluorescence, higher = more signal;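 note: lysate comes from COS7 cells expressing LAP1 and is applied at 0.3 µg/mL; score merges spot fluorescence near 667 nm with signal-to-noise over triplicate slides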
Sam68 (KHDRBS1) = experiment: Sam68 small-molecule binders, primary screen, biochemical, small-molecule microarray, 635 nm fluorescence (AID 1125); settings: small-molecule microarray binding, higher = more signal;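 note: score merges 667 nm channel intensity with signal to noise over triplicate slides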
[7] = test system: Chordin-like protein 2 (CHRDL2); experiment: CHRDL2 small-molecule binders, primary screen, biochemical, small-molecule microarray, 635 nm fluorescence (AID 1126); settings: small-molecule microarray binding, fluorescence 635 nm; higher = more signal;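 note: printed compound slides probed with Chrdl2 protein at 4 µg/mL for 1 h at 4 C; score merges 667 nm emission intensity with signal to noise over three replicate slides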
[8] = target: Concanavalin-A (Canavalia ensiformis) (UniProt P02866); experiment: ConA small-molecule binders, primary screen, artefact control for SMM control protein annotation, biochemical, small-molecule microarray, Alexa647 label, 635 nm (AID 1127); settings: ConA-A647 binding fluorescence, higher = more signal;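 note: z combines 667 nm emission intensity with signal-to-noise across three replicate slides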
[9] = anti-His antibody binders, primary screen, artefact control for SMM control protein annotation, biochemical, small-molecule microarray, 635 nm fluorescence (AID 1128); settings: anti-His Alexa647 antibody binding, higher = more signal;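 note: score merges feature fluorescence with signal-to-noise for each printed compound spot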
[10] = test system: Human papillomavirus type 1a E7 protein (residues 1-88); experiment: HPV1a E7 small-molecule binders, primary screen, biochemical, small-molecule microarray, residues 1-88, 635 nm (AID 1129); settings: small-molecule microarray binding, fluorescence 635 nm; higher = more signal
[11] = target: Focal adhesion kinase 1 (Homo sapiens) (UniProt Q05397); experiment: small-molecule microarray binders of FAK, primary screen, biochemical, 635/667 nm fluorescence, BSA, DTT (AID 1130); settings: PTK2 binding, 635 nm fluorescence, higher = more signal;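 note: composite of spot emission at 667 nm and signal to noise over triplicate slides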
[12] = test system: Fibrinogen (Alexa647-labelled); experiment: fibrinogen binders on compound microarrays, profiling panel, artefact control for SMM control-protein annotation, biochemical, small-molecule microarray, 635/667 nm fluorescence (AID 1131); settings: fibrinogen-A647 binding fluorescence, higher = more signal;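 note: z-score merges 667 nm fluorescence with per-spot signal-to-noise over triplicate slides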
[13] = target: Follistatin (Homo sapiens) (UniProt P19883); experiment: follistatin binders on small-molecule microarrays, primary screen, biochemical, small-molecule microarray, 635/667 nm fluorescence (AID 1132); settings: FST binding, 635 nm fluorescence, higher = more signal
[14] = target: Fibroblast growth factor 2 (Homo sapiens) (UniProt P09038); experiment: FGF2 binders on small-molecule microarrays, primary screen, biochemical, small-molecule microarray, 635/667 nm fluorescence (AID 1133); settings: small-molecule microarray binding, FGF2, fluorescence 635/667; higher = more signal
[15] = mitochondrial membrane potential change in A549 cells, profiling panel, cell-based, JC-1 fluorescence, basal, 24 h, 100 nL (AID 1138); settings: higher = more signal;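 note: A549 lung adenocarcinoma cells under basal conditions with no added stimulus; test concentration not given here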
Lefty1 = Lefty1 binders on small-molecule microarrays, primary screen, biochemical, small-molecule microarray, 635/667 nm fluorescence (AID 1139); settings: small-molecule microarray binding, fluorescence 635/667; higher = more signal
[16] = test system: wheat germ agglutinin (Triticum aestivum), Alexa647-labelled; experiment: wheat germ agglutinin binders on compound microarrays, profiling panel, artefact control for SMM control-protein annotation, biochemical, small-molecule microarray, 635/667 nm fluorescence (AID 1140); settings: WGA-A647 binding, 635 nm fluorescence, higher = more signal;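 note: score merges 667 nm feature emission with signal to noise over triplicate slides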
[17] = target: Luciferin 4-monooxygenase (Photinus pyralis) (UniProt P08659); experiment: firefly luciferase enzyme inhibitors, primary screen, biochemical, luminescence, purified enzyme, 2006 set (AID 1141); settings: SteadyGlo luminescence, 30 min, higher = more signal, called active from +8 up or from −8 down;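 note: cell-free assay with purified firefly luciferase at 100 ng per well in PBS; test concentration not given here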
Chain of Luciferin 4-monooxygenase (Photinus pyralis) (P08659 whole entry, looked up): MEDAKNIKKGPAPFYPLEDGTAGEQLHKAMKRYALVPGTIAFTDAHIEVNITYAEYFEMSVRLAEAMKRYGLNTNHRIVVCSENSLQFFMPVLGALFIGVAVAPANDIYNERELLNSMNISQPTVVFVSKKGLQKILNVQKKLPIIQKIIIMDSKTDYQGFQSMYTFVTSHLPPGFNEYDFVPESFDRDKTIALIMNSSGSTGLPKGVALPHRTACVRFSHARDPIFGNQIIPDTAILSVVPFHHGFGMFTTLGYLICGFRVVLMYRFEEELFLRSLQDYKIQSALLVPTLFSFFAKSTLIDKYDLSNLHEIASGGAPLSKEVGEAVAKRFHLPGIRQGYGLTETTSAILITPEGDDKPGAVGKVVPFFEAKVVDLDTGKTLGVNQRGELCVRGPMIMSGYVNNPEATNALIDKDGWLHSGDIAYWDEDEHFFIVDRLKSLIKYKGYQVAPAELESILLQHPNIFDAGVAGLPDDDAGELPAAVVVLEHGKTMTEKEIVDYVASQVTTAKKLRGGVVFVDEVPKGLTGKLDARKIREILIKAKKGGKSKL

Chain of Concanavalin-A (Canavalia ensiformis) (P02866 whole entry, looked up): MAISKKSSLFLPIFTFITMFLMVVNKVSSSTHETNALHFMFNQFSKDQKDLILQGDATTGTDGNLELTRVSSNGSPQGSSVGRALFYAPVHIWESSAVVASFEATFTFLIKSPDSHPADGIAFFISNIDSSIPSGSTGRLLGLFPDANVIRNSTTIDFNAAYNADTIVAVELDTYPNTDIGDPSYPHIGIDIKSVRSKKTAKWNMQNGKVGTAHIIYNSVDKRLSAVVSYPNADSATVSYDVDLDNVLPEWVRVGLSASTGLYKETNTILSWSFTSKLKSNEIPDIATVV
Chain of Fibroblast growth factor 2 (Homo sapiens) (P09038 whole entry, looked up): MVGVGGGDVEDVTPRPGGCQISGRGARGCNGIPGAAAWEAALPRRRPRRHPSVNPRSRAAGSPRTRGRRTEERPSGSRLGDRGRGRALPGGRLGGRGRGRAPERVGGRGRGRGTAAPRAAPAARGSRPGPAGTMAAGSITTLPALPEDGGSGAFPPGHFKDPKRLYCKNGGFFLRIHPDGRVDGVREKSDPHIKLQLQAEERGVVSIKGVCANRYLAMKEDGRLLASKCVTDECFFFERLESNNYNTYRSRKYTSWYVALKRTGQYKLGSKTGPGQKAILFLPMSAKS
Chain of Focal adhesion kinase 1 (Homo sapiens) (Q05397 whole entry, looked up): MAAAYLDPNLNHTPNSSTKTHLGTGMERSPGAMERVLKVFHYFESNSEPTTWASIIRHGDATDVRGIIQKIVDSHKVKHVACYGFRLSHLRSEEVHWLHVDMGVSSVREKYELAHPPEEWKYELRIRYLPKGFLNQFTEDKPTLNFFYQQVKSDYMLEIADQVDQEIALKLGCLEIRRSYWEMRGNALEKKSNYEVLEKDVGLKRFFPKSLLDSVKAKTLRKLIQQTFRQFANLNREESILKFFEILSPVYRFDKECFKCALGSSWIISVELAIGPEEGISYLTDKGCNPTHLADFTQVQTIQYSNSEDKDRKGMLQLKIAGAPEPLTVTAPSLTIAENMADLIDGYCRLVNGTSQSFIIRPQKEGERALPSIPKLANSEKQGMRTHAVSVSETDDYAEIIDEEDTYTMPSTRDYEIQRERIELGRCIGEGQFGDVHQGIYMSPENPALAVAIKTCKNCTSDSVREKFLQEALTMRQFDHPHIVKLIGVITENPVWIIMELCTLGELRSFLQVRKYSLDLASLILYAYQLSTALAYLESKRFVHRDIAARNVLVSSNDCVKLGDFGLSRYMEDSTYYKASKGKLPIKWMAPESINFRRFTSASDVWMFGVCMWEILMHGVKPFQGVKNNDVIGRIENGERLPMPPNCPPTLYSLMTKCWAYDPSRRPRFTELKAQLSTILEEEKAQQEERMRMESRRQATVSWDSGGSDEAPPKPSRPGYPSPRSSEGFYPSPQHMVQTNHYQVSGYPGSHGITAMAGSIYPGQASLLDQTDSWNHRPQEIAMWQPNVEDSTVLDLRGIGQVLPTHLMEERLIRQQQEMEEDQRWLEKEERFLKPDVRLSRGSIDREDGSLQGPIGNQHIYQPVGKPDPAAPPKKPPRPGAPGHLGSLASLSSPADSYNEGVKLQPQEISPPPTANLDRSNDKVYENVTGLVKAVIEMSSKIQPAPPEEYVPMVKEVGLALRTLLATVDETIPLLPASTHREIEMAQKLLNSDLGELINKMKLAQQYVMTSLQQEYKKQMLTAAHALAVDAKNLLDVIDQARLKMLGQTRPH
Chain of Albumin (Bos taurus) (P02769 whole entry, looked up): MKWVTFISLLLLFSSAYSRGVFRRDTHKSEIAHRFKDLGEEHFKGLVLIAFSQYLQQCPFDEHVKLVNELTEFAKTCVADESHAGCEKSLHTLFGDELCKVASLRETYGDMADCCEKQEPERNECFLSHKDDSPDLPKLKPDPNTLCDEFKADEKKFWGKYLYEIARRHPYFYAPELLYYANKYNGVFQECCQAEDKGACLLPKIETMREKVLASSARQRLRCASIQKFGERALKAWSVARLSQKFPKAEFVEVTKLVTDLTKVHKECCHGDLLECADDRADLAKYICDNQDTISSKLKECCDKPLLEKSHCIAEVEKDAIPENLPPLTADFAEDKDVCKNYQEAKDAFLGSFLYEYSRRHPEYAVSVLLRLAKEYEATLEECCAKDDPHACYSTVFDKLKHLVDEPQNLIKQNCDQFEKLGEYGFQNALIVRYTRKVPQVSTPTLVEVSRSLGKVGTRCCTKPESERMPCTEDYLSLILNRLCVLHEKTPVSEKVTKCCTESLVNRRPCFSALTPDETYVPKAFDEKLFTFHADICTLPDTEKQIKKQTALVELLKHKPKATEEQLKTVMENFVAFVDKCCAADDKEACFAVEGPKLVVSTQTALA
Chain of Follistatin (Homo sapiens) (P19883 whole entry, looked up): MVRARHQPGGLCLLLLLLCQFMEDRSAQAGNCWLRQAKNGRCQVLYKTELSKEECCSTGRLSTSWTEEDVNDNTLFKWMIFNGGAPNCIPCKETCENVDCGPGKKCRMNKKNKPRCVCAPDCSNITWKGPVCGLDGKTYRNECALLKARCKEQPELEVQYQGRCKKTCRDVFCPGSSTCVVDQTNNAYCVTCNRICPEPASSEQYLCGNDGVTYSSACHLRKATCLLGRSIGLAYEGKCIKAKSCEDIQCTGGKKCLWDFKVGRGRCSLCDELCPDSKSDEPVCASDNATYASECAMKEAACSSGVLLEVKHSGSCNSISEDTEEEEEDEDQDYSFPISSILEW

| Compound | composite z-score (Albumin (Bos taurus)) | composite Z-score [1] | composite z-score [2] | composite z-score [3] | composite z-score [4] | composite z-score [5] | composite z-score [6] | composite z-score (Sam68 (KHDRBS1)) | composite z-score [7] | composite z-score [8] | composite z-score [9] | composite z-score [10] | composite z-score [11] | composite z-score [12] | composite z-score [13] | composite z-score [14] | z-score [15] | composite z-score (Lefty1) | composite z-score [16] | z-score [17] |
| --- | --- | --- | --- | --- | --- | --- | --- | --- | --- | --- | --- | --- | --- | --- | --- | --- | --- | --- | --- | --- |
| CCCC[C@H]1CN2[C@@H](CC[C@@H](C)[C@@H]2c2ccc(Br)cc2)C(=O)O1 | 0.738 | 0.689 (inactive) | -0.137 | -0.183 | 0.397 | 0.615 | 1.59 | 1.29 | 0.549 | 0.764 | 0.256 | 1.17 | 0.307 | 0.831 | 0.53 | 0.198 | 0.962 | 0.326 | 0.542 | -2.12 (inactive) |
| CO[C@H]1COC(=O)[C@H](C)COC(=O)[C@H](C)NC(=O)CC=C[C@H]1C | -0.642 | 1.19 (inactive) | -0.131 | -0.0051 | 0.0006 | -0.429 | 0.352 | 1.04 | 1.44 | -0.581 | 0.0849 | -0.375 | -0.315 | -1.01 | 1.41 | 1.43 | 0.763 | 1.36 | -0.729 | -0.403 (inactive) |
| CON=C(C)CCN1CCCc2nc(C)c(C)cc21 | -0.353 | 0.599 (inactive) | 0.0496 | -0.0769 | 0.438 | 1.42 | 0.234 | 1.1 | 0.637 | 0.374 | 1.15 | 0.476 | -0.0211 | 0.613 | 0.632 | 0.653 | 1.45 | 1.05 | 0.201 | 0.267 (inactive) |
| CCOC(=O)CCN1C(=O)[C@H]2[C@H]3[C@H](O)[C@H](O)CC(=NOCC=C(C)CCC=C(C)C)[C@H]3CC[C@H]2C1=O | -0.269 | -0.113 (inactive) | 0.179 | -0.167 | -0.276 | -0.405 | -0.192 | 0.458 | -0.178 | 0.116 | -1.12 | -0.251 | -0.0341 | -0.161 | -0.975 | 0.404 | 0.64 | -0.893 | -0.503 | 0.0499 (inactive) |
| CC(CCN1CCc2nc(-c3ccccc3)c(-c3ccccc3)cc2C1)=NOC(C)CN1CCCc2nc(C)c(C)cc21 (stereo not given) | 0.682 | 0.944 (inactive) | 0.233 | -0.0278 | 0.369 | 1.09 | 0.506 | 1.29 | 0.219 | 1.08 | -0.929 | 1.15 | 0.382 | 0.96 | 0.94 | 0.541 | 3.46 | 0.659 | 0.379 | 0.397 (inactive) |
| COC(=O)[C@@H]1CC[C@H](C)[C@@H](c2ccc(Br)cc2)N1 | -0.109 | 1.22 (inactive) | 0.086 | 0.0037 | 0.665 | 0.878 | -0.243 | -1.39 | 0.322 | -0.197 | 0.426 | -1.3 | 1.38 | 0.102 | -0.291 | -0.21 | 0.0492 | -0.04 | -0.197 | -0.464 (inactive) |
| C=CC[C@@H]1C=CC(ON=C(C)C)[C@@H](CO)O1 (stereo not given in full) | -0.282 | 0.112 (inactive) | -0.0288 | -0.19 | -0.341 | -0.301 | -0.178 | -1.11 | -0.213 | -0.0875 | 3.16 | -0.901 | 0.0886 | -0.445 | -0.356 | -0.458 | 0.178 | -0.0561 | -0.0488 | -0.0424 (inactive) |
| O=C1[C@H]2[C@H]3[C@H](O)[C@H](O)CC(=NOC[C@@H](O)COCc4ccco4)[C@@H]3CC[C@H]2C(=O)N1Cc1ccccc1 | -0.123 | -0.0662 (inactive) | 0.121 | -0.102 | 0.552 | 0.654 | 0.173 | 1.3 | 1.4 | -0.193 | 0.381 | 1.26 | 0.728 | -0.956 | 1.37 | 0.962 | 0.0705 | 0.941 | 0.265 | 1.2 (inactive) |
| COC(=O)C(C(=O)OC)C1CCCC(=O)C1 (stereo not given) | -0.0912 | 0.499 (inactive) | -0.0391 | -0.0694 | 0.381 | 0.214 | -0.205 | -0.0924 | 0.414 | 0.468 | 0.252 | 0.433 | 0.193 | 0.372 | 0.326 | 0.692 | -1.13 | 0.804 | 0.173 | 0.138 (inactive) |
| COc1ccc(O[C@H]2C=C[C@@H](c3ccccc3)O[C@@H]2CON=C2c3cc(OC)ccc3O[C@H](c3cccc(OC)c3)[C@H]2O)cc1 | 0.322 | -0.222 (inactive) | -0.122 | -0.255 | 0.417 | 0.567 | 1.15 | 0.164 | 0.171 | -0.996 | -0.622 | 0.463 | 0.121 | -0.413 | 0.618 | 1.63 | 0.0904 | 1.1 | 0.701 | 1.16 (inactive) |
| CSCC[C@@H]1NC(=O)CC=C[C@@H](C)COC(=O)[C@H](C)COC1=O | -0.891 | 3.62 (inactive) | -0.172 | 0.059 | -0.682 | -0.808 | -0.848 | 1.02 | 1.64 | -2.98 | -1.14 | -1.34 | -0.697 | -3.03 | 1.45 | 1.95 | 1.64 | 1.85 | -0.663 | -1.95 (inactive) |
